# Screening results from PubChem BioAssay.
# Sampled rows, rich in hits. Any-hit rate of the full collection: about 12%.
# JMJD2A Tudor inh – inhibitors of human JMJD2A Tudor domain | O75164 | AlphaScreen JMJD2A-Tudor / H3K4me3 peptide binding | Potency, µM (titrated, usually from 114 µM), for the others: at the highest dose activity change, negative = inhibition, usual class: inhibitors | 4.4% of 390,000 active; also: % is scaled to controls: 0 for no effect and ±100 for the full control effect; nearly all actives have a fitted effect of over 50% in size
# G9a inh – inhibitors of human histone lysine methyltransferase G9a | Q96KQ7 | G9a H3K9 monomethylation, AlphaScreen, 2 h | 8.8% of 350,000 active | Potency, µM (top dose mostly 102 µM), without a hit: at the highest dose activity, negative = inhibition, actives largely listed as inhibitors; also: % is scaled to controls: 0 for no effect and ±100 for the full control effect; nearly all actives have a fitted effect of over 75% in size
# Target sequence (Q96KQ7 913-1193 limits assumed): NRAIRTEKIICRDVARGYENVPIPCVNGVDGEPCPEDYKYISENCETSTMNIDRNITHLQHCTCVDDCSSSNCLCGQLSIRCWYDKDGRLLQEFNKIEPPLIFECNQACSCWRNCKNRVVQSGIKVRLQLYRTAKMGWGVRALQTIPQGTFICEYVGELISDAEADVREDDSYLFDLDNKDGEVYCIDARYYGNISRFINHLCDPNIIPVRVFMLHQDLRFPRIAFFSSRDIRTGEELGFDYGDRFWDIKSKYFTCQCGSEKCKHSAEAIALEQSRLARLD
#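 Methyltransferase reactions run at room temperature for 2 h (20 nM enzyme, 500 nM biotin-H3K9 peptide, 20 uM SAM) after a 15 min compound preincubation; product detected by AlphaScreen beads and anti-H3K9me1 antibody.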
# BAZ2B inh – BAZ2B (human) inhibition; Potency, µM (highest dose often 114 µM), for inactives: at the top dose activity change, negative = inhibition, usual class: inhibitors; AID 504333; 4.4% of 360,000 active; AlphaScreen BAZ2B-H3K14Ac peptide displacement; also: % is scaled to controls: 0 for no effect and ±100 for the full control effect; nearly all actives have a fitted effect of over 60% in size
#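 Inhibition is scored as reduced AlphaScreen emission. The BAZ2B/b-H3(5-23)K14Ac complex (50 nM each) in PBS pH 7.4, 0.01% Tween-20 meets compound (up to 110 uM) for 30 min at RT before bead addition.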
# Sfp PPTase inh – inhibitors of Bacillus subtilis Sfp phosphopantetheinyl transferase | 3.5% of 310,000 active | Biochemical Sfp PPTase activity, qHTS | Q9F4F7 | Potency, µM, for the others: largest response in the series, negative = inhibition, most hits filed as inhibitors;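 also: the enzyme is Sfp with the accession as filed and its product quenches rhodamine fluorescence; 0% = enzyme reaction without inhibitor and -100% = no enzyme wells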
#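 Sfp 15 nM + cpd, 15 min RT; start w/ rhodamine-CoA 5 uM, BHQ-2-YbbR 12.5 uM (final); 50 mM Hepes pH 7.6, 10 mM MgCl2, 0.01% NP-40, 0.01% BSA; read 525/598 nm at 0 and 30 min.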
# HP1b chromo inh – blocks HP1-beta chromodomain binding to methylated histone tails; P83916; AlphaScreen HP1-beta / biotin-H3K9me3 peptide binding; Potency, µM (doses to about 114 µM), for the others: top-dose activity change, negative = inhibition, actives largely listed as inhibitors; 0.56% of 390,000 active; AID 540317; also: nearly all actives have a fitted effect of over 70% in size
# Target sequence (P83916 whole entry, looked up): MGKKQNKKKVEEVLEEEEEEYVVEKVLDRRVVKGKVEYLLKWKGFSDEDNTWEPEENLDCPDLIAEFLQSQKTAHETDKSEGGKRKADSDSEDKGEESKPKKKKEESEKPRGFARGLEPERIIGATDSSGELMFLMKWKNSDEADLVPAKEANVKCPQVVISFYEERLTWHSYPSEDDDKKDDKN
#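 Compound inhibition of the preformed complex between 50 nM HP1-beta and 50 nM biotinylated H3K9me3 peptide was read by AlphaScreen. Buffer was PBS pH 7.4 with 0.01% Tween-20. Incubations ran 30 min at room temperature, with 10 ug/mL donor/acceptor beads.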
# PLK1 PBD inh – blocks phosphopeptide binding to human PLK1 polo-box domain; P53350; Plk1 PBD binding of FITC phosphopeptide, fluorescence polarization; Potency, µM, for the others: max response, negative = inhibition, hits mostly inhibitors; 2.8% of 360,000 active; AID 720504; also: series mostly up to about 57 µM; % is scaled to controls: 0 for no effect and ±100 for the full control effect; nearly all actives have a fitted effect of over 65% in size
# Active calls of the source: *; ? = inconclusive; nt = no result given; [ ] = another dose, or the depositor's remark. Calls follow the shape of the dose curve; as a rule, active = well fitted curve in the direction sought with a large enough effect; inconclusive = small, poorly fitted or top-dose-only effect, or another doubt; inactive = no such curve, though single readings can be large; an effect the other way counts as inactive or inconclusive. Potency is read from the fitted curve at half-maximal effect.
SMILES,JMJD2A Tudor inh,G9a inh,BAZ2B inh,Sfp PPTase inh,HP1b chromo inh,PLK1 PBD inh
N#C/C(=C(/O)CSc1ccccn1)c1nc2ccccc2s1,-8%,45µM*,-16%,-4%,44%,-8%
CC1Cn2c(nnc2-c2cc3ccccc3cc2O)S1 (stereo not given),-32%,?,-8%,-17%,15%,1%
Cn1ccnc1C(=O)c1cc(SCC(=O)NCc2ccccc2)nc2ccccc12,-14%[11.4 µM],?,?,40µM*,-11%,21µM*
CCNc1nc(NCC)n2c(SCC(=O)Nc3ccccc3F)nnc2n1,-11%,-13%[0.501 µM],8%,nt,-14%,12µM*
O=C(Cn1ccc2cc(S(=O)(=O)N3CCCCCC3)ccc21)NCc1ccccc1Cl,-12%,-22%[59 µM],-11%,nt,15%,nt
CCCn1c2ccccc2c2cnn(CC(=O)NCCc3ccc(OCC)c(OCC)c3)c(=O)c21,-12%,-9%[59 µM],-27%,nt,10%,nt
Cc1cc(C)n2cc(CSCC(=O)O)nc2n1,-10%,45µM*,?,-30%,18%,2%
CC(=O)Nc1cccc(NC(=O)Cc2cccs2)c1,-25%,79µM*,?,2%,20%,-12%
CCCCCCn1c(SCC(C)C)nc2c1c(=O)[nH]c(=O)n2C,-4%,?,-2%,7%,24%,-8%
O=C(O)/C(=C\c1ccco1)NC(=O)c1cccc2ccccc12,89µM*,nt,?,79µM*,-11%,?
CC1(C(=O)NS(=O)(=O)Cc2ccccc2C(F)(F)F)CCN1C(=O)c1cccc(F)c1 (stereo not given),nt,nt,nt,nt,nt,-2%
Cc1ccn2cc(-c3ccc(O)c(O)c3)nc2c1,40µM*,8.9µM*,71µM*,50µM*,?,-6%
Cc1ccc(CN2CCSc3ccc(C(=O)N4CCN(c5ncccn5)CC4)cc32)cc1,?,-25%[12.7 µM],-29%,50µM*,-9%,0%
CCOC(=O)c1c(S(=O)(=O)NCC(=O)Nc2cccc(CC)c2)c(C)n(C)c1C,-9%,3%[59 µM],-12%,nt,15%,nt
COc1ccccc1Nc1c2c(nc3ccc(NC(=O)c4ccccc4F)cc13)CCCC2,?,?,?,nt,0%,nt
CCOC(=O)C1CCN(C(=O)CS(=O)Cc2nc(-c3ccc(C)cc3)oc2C)CC1 (stereo not given),-14%,28µM*,3%,?,18%,?
C=C(C)C1CC=C(CN2CCC(C(=O)OCC)CC2)CC1 (stereo not given),2.5µM*,?,-25%,-2%,?,-6%
C[C@@H](NC(=O)[C@@H]1Cc2ccccc2CN1)C(=O)NC1CCCCC1,-9%,?,-20%,14%,20%,-9%
C#CC(C)(C)NS(=O)(=O)c1cc(-c2nnc(Nc3ccc(C)cc3)c3ccccc23)ccc1C,-7%,7%[59 µM],-3%,nt,35%,nt
Cc1nc2cnc(Oc3ccccc3)nc2n(C2CC2)c1=O,nt,7%[0.501 µM],nt,8%,nt,nt
CNC(=O)c1[nH]cnc1C(=O)NCC(=O)OC(C)(C)C,-8%,?,-30%,24%,45%,-1%
CCn1c(SCC(=O)c2ccc([N+](=O)[O-])cc2)nnc1-c1ccc(Cl)cc1,-13%,?,-30%,nt,25%,nt
CC(C)=N/N=c1\scc(C)n1Cc1ccco1,-30%,-49%,-39%,12%,-6%,-6%
Cc1ccc(/C=N/n2c(C)cc(C)c(C#N)c2=O)cc1,-4%,24%[59 µM],-5%,3%,51%,0%
CCc1ccc(NC(=S)N(Cc2ccc(Cl)cc2)Cc2ccc(C(=O)O)cc2)cc1,-30%,-36%,-13%,18µM*,-17%,24µM*
C=C1/C(=C\C=C2/CCC[C@]3(C)C([C@H](C)CCCC(C)(C)O)CC[C@@H]23)C[C@@H](O)C[C@@H]1O (stereo not given in full),nt,-3%[59 µM],nt,5%,nt,nt
c1ccc(-c2nc(-c3cccs3)c(NC3CCCCC3)o2)cc1,nt,nt,nt,-23%,nt,nt
COC(=O)CSc1nc(N)c2c3c(sc2n1)C(c1ccccc1)SC(c1ccccc1)C3 (stereo not given),7%,?,7%,40µM*,48%,-13%
Cn1cccc1/C=C1\CCC/C(=C\c2cccn2C)C1=O,56µM*,?,22µM*,-23%,22µM*,22%
